From PubChem BioAssay
Sampled rows, rich in hits. Any-hit rate of the full collection: about 27%.
CYP2C19 activ: activators of human cytochrome P450 2C19; P33261; recombinant CYP2C19, luciferin-H EGE luminescence; active compounds read high; 0 = fully inhibited enzyme, 1 = untreated enzyme; activation factor at 5 µM; 96,000 tested, under 10 active; AID 1025;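 active = activation factor of at least 2 at 5 µM in the primary screen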
Cav32 inh: human Cav3.2 channel inhibition, primary screen. O95180. Cav3.2-expressing cells, Fluo-4 calcium fluorescence FDSS; active compounds read low. B-score at 10 µM. 4% of 100,000 active;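 active = single-dose well whose peak fluorescence ratio is a statistical outlier from its plate by either plate-standardised score or position-corrected B-score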
CYP2C9 inhib: human CYP2C9 inhibition; P11712; CYP2C9 Supersomes, luciferin-H conversion, luminescence; inhibition, % at 5 µM; 20% of 96,000 active;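 active = blocking of liver enzyme CYP2C9 beyond about 50% at 5 µM, limit read from the data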
CYP2C9 activ: increases human cytochrome P450 2C9 activity | P11712 | recombinant CYP2C9, luciferin-H conversion, luminescence; active compounds read high; factor 1 = untreated enzyme, 0 = blocked | activation factor at 5 µM | 1.4% of 96,000 active | AID 1024;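 active = activation factor of 2 or more for CYP2C9 at a 5 µM dose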
CYP2C19 inh: inhibitors of human CYP2C19. CYP2C19 Supersomes, luciferin-H EGE luminescence, 30 min. inhibition, % at 5 µM. 21% of 96,000 active. P33261;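 active = CYP2C19 inhibition above a set limit at 5 µM in the primary screen, cut at about 50% in these data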
Large screens that a line does not name were inactive.

COc1ccc(Cc2nnc(-c3cccc(C)c3)o2)cc1OC	none (no result: CYP2C19 activ, CYP2C9 inhib, CYP2C9 activ, CYP2C19 inh)
O=C(C(Cc1ccccc1)n1cccc1)N1CCN(c2cccc(Cl)c2)CC1 (stereo not drawn)	CYP2C9 inhib 70, CYP2C19 inh 82
O=C(OCCN1CCCCC1)c1ccc(O)cc1	none
CCn1cc([N+](=O)[O-])c(C(=O)Nc2cc(C)on2)n1	none (no result: Cav32 inh)
CCOC(=O)/C(=C/c1c2ccccc2cc2ccccc12)NC(=O)c1ccccc1	none
Cc1ccc2c(c1)N(CC(=O)NC1CCCCC1C)C(=O)CO2 (stereo not drawn)	none
O=C(CS(=O)(=O)Cc1ccccc1)Nc1nc2ccccc2s1	CYP2C9 inhib 55, CYP2C19 inh 54
Cn1c(NC(=O)Cc2ccc(F)cc2)cc(=O)n(C)c1=O	none
Cc1ccc(-n2[nH]c(C)c(/C=C3/C=Nc4ccccc43)c2=O)cc1C	none (no result: CYP2C19 activ, CYP2C9 inhib, CYP2C9 activ, CYP2C19 inh)
CC(=O)Nc1ccc(NC(=O)C(C)O/N=C/c2cccc([N+](=O)[O-])c2)cc1 (stereo not drawn)	CYP2C9 inhib 60
Cc1nn(-c2ccccc2)c(Oc2ccc(F)cc2)c1/C=N/n1cnnc1	CYP2C9 inhib 60, CYP2C19 inh 56
CCCOc1ccc(/C(O)=C2/C(=O)C(=O)N(CCN(CC)CC)C2c2ccncc2)cc1 (stereo not drawn)	none (no result: Cav32 inh)
C[C@H](NC(=O)CCC1CCC(=O)N1)c1ccccc1 (stereo partly drawn)	none (no result: CYP2C19 activ, CYP2C9 inhib, CYP2C9 activ, CYP2C19 inh)
CN(CCCNC(=O)c1cn(C)c2ccc(S(=O)(=O)N(C)C)cc2c1=O)c1ccccc1	CYP2C9 inhib 60
COc1ccc(N(C(=O)c2cccc([N+](=O)[O-])c2)S(=O)(=O)c2ccc3c(c2)n(C)c(=O)n3C)cc1	none
CC(CN1CCOCC1)(NS(=O)(=O)c1ccccc1)c1ccccc1 (stereo not drawn)	CYP2C9 inhib 60, CYP2C19 inh 92
CCOc1ccc(NC(=O)N(CCN(C)C)C(C)c2ccncc2)cc1 (stereo not drawn)	none
Nc1nc2n(n1)C(c1cccc(Br)c1)CC(c1ccc(F)cc1)N2 (stereo not drawn)	none (no result: CYP2C19 activ, CYP2C9 inhib, CYP2C9 activ, CYP2C19 inh)
O=C(NC(NC(=S)Nc1cc(Cl)ccc1Cl)C(Cl)(Cl)Cl)c1ccco1 (stereo not drawn)	CYP2C9 inhib 96.7, CYP2C19 inh 80.7
CCn1nnnc1SCC(=O)Nc1ccc(OCc2ccccc2)cc1	none (no result: CYP2C19 activ, CYP2C9 inhib, CYP2C9 activ, CYP2C19 inh)
CCC(OC(=O)c1cccs1)C(=O)NCc1ccco1 (stereo not drawn)	CYP2C19 inh 83.3
Cc1ccc(Cn2c(SCC(=O)N/N=C/c3ccc(C)o3)nc3ccccc32)cc1	Cav32 inh -10
CCOC(=O)C1CCCN(c2c(NCCN3CCCCC3C)c(=O)c2=O)C1 (stereo not drawn)	none
COc1cc(Cn2c(-c3nonc3N)nc3ccccc32)ccc1C	CYP2C9 inhib 74
CCOC(=O)C1=C(C)Nc2nc3ccccc3n2C1c1ccncc1 (stereo not drawn)	CYP2C9 inhib 54, CYP2C19 inh 54
Cc1nn(-c2ccccc2)c(Cl)c1C1C(C#N)=C(N)Oc2c1c(C)nn2-c1ccccc1 (stereo not drawn)	CYP2C9 inhib 91.2, CYP2C19 inh 80.7
CCCC1CC(c2csc(N)n2)CCO1 (stereo not drawn)	CYP2C9 inhib 75.7, CYP2C19 inh 80.1
COC(=O)c1ccc(NC(=O)CCS(=O)(=O)c2ccc(Br)s2)cc1	CYP2C9 inhib 61
COc1cc(C2C3=C(CC(C)(C)CC3=O)N(C)C(=O)N2C)cc(OC)c1OC (stereo not drawn)	none
Cc1cc(C)c(S(=O)(=O)c2ccccc2C)c(Cl)n1	CYP2C9 activ 3.6, CYP2C19 inh 66
Cn1c(=O)c(=O)n(C)c2cc(S(=O)(=O)Nc3ccc4c(c3)OCCO4)ccc21	CYP2C9 inhib 53.6 (no result: Cav32 inh)
O=C(NC1CC1)C1=C[C@@H](c2ccc3c(c2)OCO3)C[C@@H](OCc2ccc(CO)cc2)O1	none (no result: CYP2C19 activ, CYP2C9 inhib, CYP2C9 activ, CYP2C19 inh)
CN1C2C=C3C(C#N)=C(N)C(C#N)(C#N)[C@@H](c4cccs4)C3C1CC2 (stereo partly drawn)	none
COc1ccc(CNC(=O)CCc2nc(-c3ccccc3F)no2)c(OC)c1	CYP2C9 inhib 57, CYP2C19 inh 74
CCCCCCNC(=O)c1ccc(Br)o1	none (no result: CYP2C19 activ, CYP2C9 inhib, CYP2C9 activ, CYP2C19 inh)
Cc1ccc2nc(CSc3nc(C)ccc3C#N)[nH]c2c1	CYP2C19 inh 58
Cc1c(NC(=O)c2cccc(S(=O)(=O)N3CCOCC3)c2)c(=O)n(-c2ccccc2)n1C	none
CCC(=O)Nc1cccc(NC(=O)c2cccc([N+](=O)[O-])c2)c1	none
O=C(NCCOc1ccccc1)c1ccc2c(c1)OCO2	CYP2C9 inhib 59.1, CYP2C19 inh 86.4
CCCCOc1ccc(S(=O)(=O)n2c(C)nc3ccccc32)cc1	CYP2C9 inhib 67.0
Cc1cccc(N2CCN(C(=O)c3cc4c(=O)n(C)c5ccccc5c4n3C)CC2)c1C	none
O=C(O)c1ccc(COc2c(F)c(F)c(F)c(F)c2F)o1	none (no result: CYP2C19 activ, CYP2C9 inhib, CYP2C9 activ, CYP2C19 inh)
COc1ccc(S(=O)(=O)Nc2cccc(C)n2)c2ccccc12	CYP2C19 inh 67
COC(=O)Nc1ccc(S(=O)(=O)N2CCCCC2)cc1	none
Cn1ccnc1Sc1nc2ccccc2nc1NS(=O)(=O)c1ccccc1	CYP2C9 inhib 98
Cc1ccc(C(C(=O)NC2CCCCC2)N(C(=O)c2csnn2)C2CCCC2)o1 (stereo not drawn)	none
O=C(CS(=O)(=O)Cc1ccccc1)Nc1nnc(C2CCCCC2)s1	none
O=C(NCCc1ccc(S(=O)(=O)N2CCCC2)cc1)c1cccs1	CYP2C9 inhib 62
Cc1c(C(=O)c2no[n+]([O-])c2C(=O)c2cnn(C)c2C)cnn1C	none
OCC1CCCN(C(=S)NCCc2ccccc2)C1 (stereo not drawn)	none
CCOC(=O)C1CCN(c2ncnc3c2oc2ccc(Cl)cc23)CC1	CYP2C9 inhib 53, CYP2C19 inh 80
CC1=C(C(=O)OCc2ccc3c(c2)OCO3)C(c2ccccc2OCc2ccccc2)NC(=O)N1 (stereo not drawn)	CYP2C9 inhib 99.0
CSc1ccccc1C(=O)NCc1ccc2c(c1)OCO2	CYP2C19 inh 94
O=C(COc1cccc2ccccc12)N1CCN(c2ccccn2)CC1	CYP2C9 activ 2.3, CYP2C19 inh 95.3
COc1ccc(C(=O)c2no[n+]([O-])c2C(=O)c2ccc(OC)cc2)cc1	none
CCN(N=O)[C@@H](Cc1ccccc1)CN(N=O)[C@@H](Cc1ccccc1)CN(C)N=O	none (no result: CYP2C19 activ, CYP2C9 inhib, CYP2C9 activ, CYP2C19 inh)
CCOc1ccccc1C(=O)Nc1cc(OC)ccc1OC	none
Cc1ccc(NC(=O)C(C)c2ccc(-c3ccccc3)c(F)c2)c(C)c1 (stereo not drawn)	none
Fc1ccccc1NC(=S)NN(Cc1ccccc1)c1ccccc1	CYP2C9 inhib 82.3, CYP2C19 inh 95.4
O=C(Cc1ccccc1)NCC(=O)OCC(=O)c1cccs1	none
C=CCn1c(SCc2ccc(C#N)cc2)nnc1-c1cccc(OC)c1	CYP2C9 inhib 64, CYP2C19 inh 91
CN(c1ccc(C(=O)Nc2ccccc2C(F)(F)F)cc1)S(C)(=O)=O	none
COc1cc(NC(=O)c2cc3cccc(OC)c3o2)cc(C(=O)Nc2cccc(C(F)(F)F)c2)c1	none (no result: CYP2C19 activ, CYP2C9 inhib, CYP2C9 activ, CYP2C19 inh)
CCOC(=O)N1CCC(N2Cc3cccc(C(=O)N4CCN(C5CCCCC5)CC4)c3C2=O)CC1	CYP2C9 inhib 78
